# About 79,000 compounds went through this panel and 15% of them were active in at least one assay; those are over-represented in the sample as a whole. Unmarked numbers belong to inactive results. The source made the active and inactive calls. Rule as the data show it: active = growth inhibition above about 70%; inactive = the rest.
# Experiments:
# [1] = NCI Yeast Anticancer Drug Screen. Data for the rad52 strain (AID 147);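 also: 0% = growth of vehicle-treated control cultures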; settings: S. cerevisiae rad52 mutant growth inhibition, hits give high values
# How it was run: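 Vehicle-treated cultures served as the reference for growth inhibition of compound-exposed yeast bearing a DNA repair mutation.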
# [2] = NCI Yeast Anticancer Drug Screen. Data for the wt1 strain (AID 149);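 also: 0% = growth of vehicle-treated wt1 cultures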; settings: S. cerevisiae wt1 strain (SPY 50644) growth inhibition, hits give high values
# How it was run: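 Readout: yeast growth inhibition, normalised to vehicle controls, in the wt1 strain exposed to test compounds.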
# [3] = NCI Yeast Anticancer Drug Screen. Data for the rad50EPP+ strain (AID 151);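 also: 0% = growth of vehicle-treated control cultures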; settings: S. cerevisiae rad50 mutant strain, hits give high values
# How it was run: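 In this screen, rad50EPP+ yeast were exposed to compounds. Growth inhibition was scored against vehicle-treated controls.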
# [4] = NCI Yeast Anticancer Drug Screen. Data for the mgt1 strain (AID 153); settings: S. cerevisiae mgt1 mutant growth inhibition, hits give high values
# How it was run: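 mgt1 strain exposed; growth vs vehicle control recorded as inhibition.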
# [5] = NCI Yeast Anticancer Drug Screen. Data for the rad50 strain (AID 155);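 also: 0% = growth of vehicle-only cultures of the same strain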; settings: S. cerevisiae rad50 strain growth inhibition, hits give high values
# How it was run: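 Compounds were tested on a yeast strain with an engineered DNA damage repair alteration; the reported value is growth inhibition normalised to vehicle treatment.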
# [6] = NCI Yeast Anticancer Drug Screen. Data for the mec2-1 strain (AID 157); settings: S. cerevisiae mec2-1 strain, hits give high values
# How it was run: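 Vehicle-treated cultures served as reference for growth inhibition of compound-exposed mec2-1 yeast.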
# [7] = NCI Yeast Anticancer Drug Screen. Data for the rad14 strain (AID 159);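 also: 0% = growth of vehicle-treated control cultures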; settings: S. cerevisiae rad14 strain growth inhibition, hits give high values
# How it was run: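 Compound-treated yeast with a defined DNA-repair lesion; growth inhibition normalised to vehicle-treated cultures.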
# [8] = NCI Yeast Anticancer Drug Screen. Data for the sgs1 mgt1 strain (AID 161);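 also: 0% = growth of cultures given vehicle only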; settings: S. cerevisiae sgs1 mgt1 strain, hits give high values
# How it was run: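 Test agents were incubated with a DNA-repair-mutant yeast strain. Growth was then read and compared against vehicle-treated controls.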
# [9] = NCI Yeast Anticancer Drug Screen. Data for the CLN2oe strain (AID 163);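 also: 0% = growth of vehicle-only control cultures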; settings: S. cerevisiae CLN2oe strain, hits give high values
# How it was run: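 Inhibition relative to vehicle-treated yeast is reported. Cells: strain with genetic alteration in cell-cycle control, grown with compound.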
# [10] = NCI Yeast Anticancer Drug Screen. Data for the cln2 rad14 strain (AID 165);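 also: 0% = growth equal to vehicle treated cultures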; settings: S. cerevisiae cln2 rad14 strain, hits give high values
# How it was run: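 Each compound was tested on cln2 rad14 yeast. Inhibition of growth was calculated against vehicle-exposed controls.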
# [11] = NCI Yeast Anticancer Drug Screen. Data for the bub3 strain (AID 167); settings: S. cerevisiae bub3 mutant strain, hits give high values
# How it was run: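 Growth of a checkpoint-deficient yeast mutant is measured after compound exposure. Values represent inhibition relative to vehicle.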
# [12] = NCI Yeast Anticancer Drug Screen. Data for the wt2 strain (AID 169);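 also: 0% = growth of vehicle-treated yeast cultures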; settings: S. cerevisiae wt2 strain growth inhibition, hits give high values
# How it was run: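 Inhibition of yeast growth was determined after compound treatment, normalised to controls receiving only vehicle.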
# [13] = NCI Yeast Anticancer Drug Screen. Data for the mlh1 strain (AID 171);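 also: 0% = growth of vehicle-treated control cultures of the same strain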; settings: S. cerevisiae mlh1 strain growth inhibition, hits give high values
# How it was run: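 Vehicle-normalised growth inhibition of a repair- or checkpoint-altered yeast strain following compound treatment.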
# [14] = NCI Yeast Anticancer Drug Screen. Data for the sgs1 strain (AID 173);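 also: 0% = growth of vehicle-only control cultures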; settings: S. cerevisiae sgs1 mutant, hits give high values
# How it was run: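 Screen format: yeast with repair or checkpoint alterations, compound exposure, growth read relative to vehicle.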
# [15] = NCI Yeast Anticancer Drug Screen. Data for the mlh1 rad18 strain (AID 175); settings: S. cerevisiae mlh1 rad18 strain growth inhibition, hits give high values
# How it was run: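 Vehicle-treated cultures served as the reference for growth inhibition in a yeast strain carrying DNA damage repair alterations exposed to each compound.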
# [16] = NCI Yeast Anticancer Drug Screen. Data for the rad18 strain (AID 177); settings: S. cerevisiae rad18 mutant growth inhibition, hits give high values
# How it was run: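 Test articles were incubated with altered yeast defective in DNA damage repair. Results are given as inhibition of growth versus vehicle.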
# [17] = at 5.0 µM (retest, dose inferred, filed as 0.5)
# [18] = at 50.0 µM (retest, dose inferred, filed as 5.0)
smiles,measurement,setting,value
CC1=C[C@H]2O[C@@H]3C[C@H]4OC(=O)/C=C\C=C\C(C(C)O)OCC(O)C(C)CC(=O)OC[C@@]2(C[C@@H]1O)[C@]4(C)[C@@]31CO1 (stereo partly drawn),growth inhibition,[1]; at 1.2 µM,-21%
same,growth inhibition,[1]; at 3.7 µM,2%
same,growth inhibition,[1]; at 11.0 µM,91% (active)
same,growth inhibition,[1]; at 33.0 µM,97% (active)
same,growth inhibition,[1]; at 100.0 µM,97% (active)
same,growth inhibition,[2]; at 1.2 µM,-13%
same,growth inhibition,[2]; at 3.7 µM,24%
same,growth inhibition,[2]; at 11.0 µM,93% (active)
same,growth inhibition,[2]; at 33.0 µM,98% (active)
same,growth inhibition,[2]; at 100.0 µM,98% (active)
same,growth inhibition,[3]; at 1.2 µM,-29%
same,growth inhibition,[3]; at 3.7 µM,-43%
same,growth inhibition,[3]; at 11.0 µM,-31%
same,growth inhibition,[3]; at 33.0 µM,-46%
same,growth inhibition,[3]; at 100.0 µM,-55%
same,growth inhibition,[4]; at 1.2 µM,-54%
same,growth inhibition,[4]; at 3.7 µM,-7%
same,growth inhibition,[4]; at 11.0 µM,92% (active)
same,growth inhibition,[4]; at 33.0 µM,97% (active)
same,growth inhibition,[4]; at 100.0 µM,97% (active)
same,growth inhibition,[5]; at 1.2 µM,-23%
same,growth inhibition,[5]; at 3.7 µM,17%
same,growth inhibition,[5]; [17],41%
same,growth inhibition,[5]; at 11.0 µM,92% (active)
same,growth inhibition,[5]; at 33.0 µM,97% (active)
same,growth inhibition,[5]; [18],98% (active)
same,growth inhibition,[5]; at 50.0 µM,91.1% (active)
same,growth inhibition,[5]; at 100.0 µM,97% (active)
same,growth inhibition,[6]; at 1.2 µM,-60%
same,growth inhibition,[6]; at 3.7 µM,-3%
same,growth inhibition,[6]; [17],40%
same,growth inhibition,[6]; at 11.0 µM,88% (active)
same,growth inhibition,[6]; at 33.0 µM,97% (active)
same,growth inhibition,[6]; [18],98% (active)
same,growth inhibition,[6]; at 50.0 µM,92.2% (active)
same,growth inhibition,[6]; at 100.0 µM,97% (active)
same,growth inhibition,[7]; at 1.2 µM,-14%
same,growth inhibition,[7]; at 3.7 µM,25%
same,growth inhibition,[7]; at 11.0 µM,93% (active)
same,growth inhibition,[7]; at 33.0 µM,97% (active)
same,growth inhibition,[7]; at 100.0 µM,97% (active)
same,growth inhibition,[8]; [17],7%
same,growth inhibition,[8]; [18],12%
same,growth inhibition,[8]; at 50.0 µM,92.2% (active)
same,growth inhibition,[9]; at 1.2 µM,13%
same,growth inhibition,[9]; at 3.7 µM,24%
same,growth inhibition,[9]; at 11.0 µM,91% (active)
same,growth inhibition,[9]; at 33.0 µM,97% (active)
same,growth inhibition,[9]; at 100.0 µM,18%
same,growth inhibition,[10]; [17],18%
same,growth inhibition,[10]; [18],-18%
same,growth inhibition,[10]; at 50.0 µM,91.4% (active)
same,growth inhibition,[11]; at 1.2 µM,-46%
same,growth inhibition,[11]; at 3.7 µM,4%
same,growth inhibition,[11]; [17],4%
same,growth inhibition,[11]; at 11.0 µM,89% (active)
same,growth inhibition,[11]; at 33.0 µM,97% (active)
same,growth inhibition,[11]; [18],-8%
same,growth inhibition,[11]; at 50.0 µM,90.8% (active)
same,growth inhibition,[11]; at 100.0 µM,97% (active)
same,growth inhibition,[12]; at 1.2 µM,-12%
same,growth inhibition,[12]; at 3.7 µM,8%
same,growth inhibition,[12]; at 11.0 µM,78% (active)
same,growth inhibition,[12]; at 33.0 µM,98% (active)
same,growth inhibition,[12]; at 100.0 µM,98% (active)
same,growth inhibition,[13]; at 1.2 µM,-73%
same,growth inhibition,[13]; at 3.7 µM,3%
same,growth inhibition,[13]; at 11.0 µM,89% (active)
same,growth inhibition,[13]; at 33.0 µM,97% (active)
same,growth inhibition,[13]; at 100.0 µM,97% (active)
same,growth inhibition,[14]; at 1.2 µM,-42%
same,growth inhibition,[14]; at 3.7 µM,-17%
same,growth inhibition,[14]; at 11.0 µM,82% (active)
same,growth inhibition,[14]; at 33.0 µM,94% (active)
same,growth inhibition,[14]; at 100.0 µM,96% (active)
same,growth inhibition,[15]; [17],68%
same,growth inhibition,[15]; [18],98% (active)
same,growth inhibition,[15]; at 50.0 µM,89.7% (active)
same,growth inhibition,[16]; at 1.2 µM,-64%
same,growth inhibition,[16]; at 3.7 µM,-15%
same,growth inhibition,[16]; at 11.0 µM,91% (active)
same,growth inhibition,[16]; at 33.0 µM,96% (active)
same,growth inhibition,[16]; at 100.0 µM,96% (active)
C[N+]1(CCCl)CC[N+](C)(CCCl)CC1 (stereo not drawn),growth inhibition,[1]; at 1.2 µM,0%
same,growth inhibition,[1]; at 3.7 µM,3%
same,growth inhibition,[1]; at 11.0 µM,5%
same,growth inhibition,[1]; at 33.0 µM,36%
same,growth inhibition,[1]; at 100.0 µM,95% (active)
same,growth inhibition,[2]; at 1.2 µM,0%
same,growth inhibition,[2]; at 3.7 µM,-1%
same,growth inhibition,[2]; at 11.0 µM,1%
same,growth inhibition,[2]; at 33.0 µM,14%
same,growth inhibition,[2]; at 100.0 µM,95% (active)
same,growth inhibition,[3]; at 1.2 µM,0%
same,growth inhibition,[3]; at 3.7 µM,0%
same,growth inhibition,[3]; at 11.0 µM,2%
same,growth inhibition,[3]; at 33.0 µM,7%
same,growth inhibition,[3]; at 100.0 µM,56%
same,growth inhibition,[4]; at 1.2 µM,-2%
same,growth inhibition,[4]; at 3.7 µM,1%
same,growth inhibition,[4]; at 11.0 µM,3%
same,growth inhibition,[4]; at 33.0 µM,29%
same,growth inhibition,[4]; at 100.0 µM,97% (active)
same,growth inhibition,[5]; at 1.2 µM,1%
same,growth inhibition,[5]; at 3.7 µM,2%
same,growth inhibition,[5]; [17],18%
same,growth inhibition,[5]; at 11.0 µM,4%
same,growth inhibition,[5]; at 33.0 µM,48%
same,growth inhibition,[5]; [18],95% (active)
same,growth inhibition,[5]; at 50.0 µM,97.2% (active)
same,growth inhibition,[5]; at 100.0 µM,96% (active)
same,growth inhibition,[6]; at 1.2 µM,-3%
same,growth inhibition,[6]; at 3.7 µM,-3%
same,growth inhibition,[6]; [17],21%
same,growth inhibition,[6]; at 11.0 µM,2%
same,growth inhibition,[6]; at 33.0 µM,81% (active)
same,growth inhibition,[6]; [18],99% (active)
same,growth inhibition,[6]; at 50.0 µM,96.7% (active)
same,growth inhibition,[6]; at 100.0 µM,98% (active)
same,growth inhibition,[7]; at 1.2 µM,1%
same,growth inhibition,[7]; at 3.7 µM,3%
same,growth inhibition,[7]; at 11.0 µM,7%
same,growth inhibition,[7]; at 33.0 µM,56%
same,growth inhibition,[7]; at 100.0 µM,96% (active)
same,growth inhibition,[8]; [17],29%
same,growth inhibition,[8]; [18],98% (active)
same,growth inhibition,[8]; at 50.0 µM,96.1% (active)
same,growth inhibition,[11]; at 1.2 µM,1%
same,growth inhibition,[11]; at 3.7 µM,1%
same,growth inhibition,[11]; [17],78% (active)
same,growth inhibition,[11]; at 11.0 µM,-5%
same,growth inhibition,[11]; at 33.0 µM,29%
same,growth inhibition,[11]; [18],98% (active)
same,growth inhibition,[11]; at 50.0 µM,97% (active)
same,growth inhibition,[11]; at 100.0 µM,97% (active)
same,growth inhibition,[12]; at 1.2 µM,0%
same,growth inhibition,[12]; at 3.7 µM,0%
same,growth inhibition,[12]; at 11.0 µM,1%
same,growth inhibition,[12]; at 33.0 µM,14%
same,growth inhibition,[12]; at 100.0 µM,94% (active)
same,growth inhibition,[13]; at 1.2 µM,0%
same,growth inhibition,[13]; at 3.7 µM,-1%
same,growth inhibition,[13]; at 11.0 µM,0%
same,growth inhibition,[13]; at 33.0 µM,13%
same,growth inhibition,[13]; at 100.0 µM,94% (active)
same,growth inhibition,[14]; at 1.2 µM,0%
same,growth inhibition,[14]; at 3.7 µM,-1%
same,growth inhibition,[14]; at 11.0 µM,1%
same,growth inhibition,[14]; at 33.0 µM,34%
same,growth inhibition,[14]; at 100.0 µM,96% (active)
same,growth inhibition,[15]; [17],13%
same,growth inhibition,[15]; [18],97% (active)
same,growth inhibition,[15]; at 50.0 µM,97.6% (active)
same,growth inhibition,[16]; at 1.2 µM,-2%
same,growth inhibition,[16]; at 3.7 µM,-1%
same,growth inhibition,[16]; at 11.0 µM,5%
same,growth inhibition,[16]; at 33.0 µM,61%
same,growth inhibition,[16]; at 100.0 µM,97% (active)
